Screening data from PubChem BioAssay.
An excerpt weighted towards active compounds, which were near 3.6% of everything screened.
Autofluor counter: counter-screen for toxin protease inhibitors: compound fluorescence | fluorescence intensity (test concentration not listed) | compound autofluorescence counterscreen, microsphere flow cytometry; stronger effect = higher value | AID 624483 | 360,000 compounds, 3.1% hits; in the data active = fluorescence intensity above about 16000; inconclusive = no clear call, values can overlap the other calls
MazF activator: activators of E. coli MazEF toxin-antitoxin RNase; AID 504720; 350,000 compounds, 0.32% hits; FAM/BHQ RNA-DNA oligo cleavage fluorescence, 5 h; activation, % at 20 µM; in the data active = activation above about 50%
BoNT-A LC inh2: blocks Botulinum neurotoxin A light chain protease; multiplex microsphere protease substrate cleavage, flow cytometry; inhibition, % at 10 µM; 360,000 compounds, 0.17% hits
BoNT-F LC inh: inhibitors of Botulinum neurotoxin F light chain protease | Multiplex microsphere protease cleavage assay, flow cytometry | inhibition, % at 10 µM | 360,000 compounds, 0.22% hits | AID 588497; in the data active = inhibition above about 35%, passing the limit was not always enough; inconclusive = no clear call, values can overlap the other calls
Anthrax LF inh2: anthrax lethal factor protease inhibition | 360,000 compounds, 0.12% hits | P15917 | inhibition, % at 10 µM | multiplex microsphere protease cleavage assay, LF
Target sequence (P15917 whole entry, looked up): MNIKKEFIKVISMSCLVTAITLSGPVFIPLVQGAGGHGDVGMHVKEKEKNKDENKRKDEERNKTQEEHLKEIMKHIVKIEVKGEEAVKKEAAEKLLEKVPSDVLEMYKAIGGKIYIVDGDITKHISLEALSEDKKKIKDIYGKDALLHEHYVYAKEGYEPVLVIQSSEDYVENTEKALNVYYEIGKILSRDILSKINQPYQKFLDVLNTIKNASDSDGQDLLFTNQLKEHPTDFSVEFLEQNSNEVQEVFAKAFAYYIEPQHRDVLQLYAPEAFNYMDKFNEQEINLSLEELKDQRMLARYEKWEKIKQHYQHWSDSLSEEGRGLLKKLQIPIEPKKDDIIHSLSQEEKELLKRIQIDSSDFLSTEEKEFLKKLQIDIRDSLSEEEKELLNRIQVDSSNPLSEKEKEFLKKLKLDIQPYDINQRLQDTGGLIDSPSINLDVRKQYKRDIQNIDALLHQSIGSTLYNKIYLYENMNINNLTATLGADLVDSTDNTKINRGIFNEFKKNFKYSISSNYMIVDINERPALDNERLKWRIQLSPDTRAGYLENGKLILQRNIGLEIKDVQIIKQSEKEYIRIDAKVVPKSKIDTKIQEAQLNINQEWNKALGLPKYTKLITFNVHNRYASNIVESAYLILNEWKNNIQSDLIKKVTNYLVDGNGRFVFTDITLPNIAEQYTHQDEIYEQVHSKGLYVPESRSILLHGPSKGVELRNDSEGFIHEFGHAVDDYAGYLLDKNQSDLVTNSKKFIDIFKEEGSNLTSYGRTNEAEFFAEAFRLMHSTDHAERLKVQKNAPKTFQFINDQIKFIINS
Hits are given with their value. Rule as the data show it, unless noted: active = inhibition above about 30%; inconclusive = no clear call, values can overlap the other calls; inactive = below that.

For O=C1CNC(=O)N1CC(=O)N1CCCc2ccccc21 the results were Autofluor counter 20063, MazF activator inactive, BoNT-A LC inh2 inconclusive, BoNT-F LC inh inactive and Anthrax LF inh2 inactive.
Screening CCC(=O)Nc1nc(-c2ccccc2)ns1 returned Autofluor counter 21302, MazF activator inactive, BoNT-A LC inh2 inactive, BoNT-F LC inh inactive and Anthrax LF inh2 inactive.
`O=C(OCC(=O)N1CCOCC1)c1cc(-c2ccccc2)nc2ccccc12` gave Autofluor counter inactive, MazF activator inactive, BoNT-A LC inh2 inactive, BoNT-F LC inh inactive and Anthrax LF inh2 inactive.
`CC1=C(C(=O)N2CCCCCC2)CC(CC(=O)NCc2cccc3ccccc23)C(=O)N1CCC1=CCCCC1` (stereo not given) gave Autofluor counter inactive, BoNT-A LC inh2 inactive, BoNT-F LC inh inactive and Anthrax LF inh2 inactive.
Screening CC1=C(C(=O)N(C(C)C)C(C)C)CC(CC(=O)NCc2cccc3ccccc23)C(=O)N1Cc1ccccc1 (stereo not given) returned Autofluor counter inactive, BoNT-A LC inh2 inactive, BoNT-F LC inh inactive and Anthrax LF inh2 inactive.
O=c1[nH]c2cc3c(cc2cc1CN(Cc1ccccc1)Cc1nnnn1Cc1ccco1)OCCO3 was read as Autofluor counter inactive, MazF activator inactive, BoNT-A LC inh2 inactive, BoNT-F LC inh inactive and Anthrax LF inh2 inactive.
CN(C)C(=O)N1CCN(C(=O)c2ccco2)CC1 was read as Autofluor counter inactive, MazF activator inactive, BoNT-A LC inh2 inactive, BoNT-F LC inh inactive and Anthrax LF inh2 inactive.
Screening O=C(O)C1C2C=CC(C2)C1C(=O)Nc1cccc(F)c1 (stereo not given) returned Autofluor counter 22384, MazF activator inactive, BoNT-A LC inh2 inactive, BoNT-F LC inh inactive and Anthrax LF inh2 inactive.
O=C(COc1ccccc1)NC1CCN(Cc2ccccc2)CC1 was read as Autofluor counter 17241, MazF activator inactive, BoNT-A LC inh2 inconclusive, BoNT-F LC inh inactive and Anthrax LF inh2 inactive.
`Cc1ccc(-c2cc(C(F)(F)F)nc(SCC(=O)c3cccc([N+](=O)[O-])c3)n2)cc1` gave Autofluor counter inactive, MazF activator inactive, BoNT-A LC inh2 inactive, BoNT-F LC inh inactive and Anthrax LF inh2 inactive.
For FC(F)(F)c1cc(-c2ccco2)nc(-n2nc(C(F)(F)F)cc2C2CC2)n1 the results were Autofluor counter 20606, MazF activator inactive, BoNT-A LC inh2 inactive, BoNT-F LC inh inactive and Anthrax LF inh2 inactive.
`Nc1c(C(=O)OCC2CCCO2)c2nc3ccccc3nc2n1C1CCCC1` (stereo not given) gave Autofluor counter 32531, MazF activator inactive, BoNT-A LC inh2 inactive, BoNT-F LC inh inactive and Anthrax LF inh2 inactive.
Screening O=C(NC1(C(F)(F)F)N=C2SCCN2C1=O)c1ccccc1 (stereo not given) returned Autofluor counter 24460, MazF activator inactive, BoNT-A LC inh2 inactive, BoNT-F LC inh inactive and Anthrax LF inh2 inactive.
Screening COc1ccc(CNC(=O)CN(Cc2ccc(Cl)cc2)S(=O)(=O)c2ccccc2)cc1 returned Autofluor counter 24986, MazF activator inactive, BoNT-A LC inh2 inactive, BoNT-F LC inh inactive and Anthrax LF inh2 inactive.
Screening CC[n+]1c(/C=C/N(C)c2ccccc2)sc2ccc(Cl)cc21 returned Autofluor counter inactive, MazF activator inactive, BoNT-A LC inh2 59.0, BoNT-F LC inh 43.2 and Anthrax LF inh2 59.0.
For O=P(Nc1c(Cl)cccc1Cl)(c1ccccc1)c1nc2c(s1)CCCC2 (stereo not given) the results were Autofluor counter 23723, MazF activator inactive, BoNT-A LC inh2 inactive, BoNT-F LC inh inactive and Anthrax LF inh2 inactive.
`C=CCN(CC=C)c1cnn(-c2nc3ccccc3[nH]2)c(=O)c1Cl` gave Autofluor counter 21324, MazF activator inactive, BoNT-A LC inh2 inactive, BoNT-F LC inh inactive and Anthrax LF inh2 inactive.
CCOC(=O)Nc1c(C)n(C)n(-c2ccccc2)c1=O was read as Autofluor counter 19722, MazF activator inactive, BoNT-A LC inh2 inactive, BoNT-F LC inh inactive and Anthrax LF inh2 inactive.
`COc1ccc(S(=O)(=O)N2CCC(C(=O)NCCC(=O)Nc3ccc(Cl)cc3)CC2)cc1` gave Autofluor counter inactive, MazF activator 55, BoNT-A LC inh2 inactive, BoNT-F LC inh inactive and Anthrax LF inh2 inactive.
Screening O=[N+]([O-])c1ccccc1/C=N/Nc1nccnc1Cl returned Autofluor counter 22518, MazF activator inactive, BoNT-A LC inh2 inactive, BoNT-F LC inh inactive and Anthrax LF inh2 inactive.
Screening CCCn1c(NC(=O)c2cccc(S(=O)(=O)N3CCCC3)c2)nc2ccccc21 returned Autofluor counter 16663, MazF activator inactive, BoNT-A LC inh2 inactive, BoNT-F LC inh inactive and Anthrax LF inh2 inactive.
For COc1ccc(C(C)=O)cc1Cn1c(C)c(C(=O)NCc2ccc(C(F)(F)F)cc2)sc1=O the results were Autofluor counter inactive, BoNT-A LC inh2 inactive, BoNT-F LC inh inactive and Anthrax LF inh2 inactive.
Screening CCOc1ccc(NS(=O)(=O)c2ccc(C(=O)N3CCCC(C)C3)cc2)cc1 (stereo not given) returned Autofluor counter inactive, MazF activator inactive, BoNT-A LC inh2 inactive, BoNT-F LC inh inactive and Anthrax LF inh2 inactive.
Screening N#Cc1cc(Oc2ccc3ccccc3c2)c(-n2nnc3ccccc32)cc1C#N returned Autofluor counter 20725, MazF activator inactive, BoNT-A LC inh2 inactive, BoNT-F LC inh inactive and Anthrax LF inh2 inactive.
O=C(O)Cn1ccc2ccccc21 was read as Autofluor counter inactive, MazF activator inactive, BoNT-A LC inh2 inactive, BoNT-F LC inh inactive and Anthrax LF inh2 inactive.
Screening Cc1ccccc1CNC(=O)c1csc([C@@H]2O[C@H](CO)[C@@H](O)[C@H]2O)n1 returned Autofluor counter inactive, BoNT-A LC inh2 inactive, BoNT-F LC inh inactive and Anthrax LF inh2 inactive.
CCN(CC)c1ccc(C2C(C(=O)OC)=C(C)NC(C)=C2C(=O)OC)cc1 was read as Autofluor counter 22496, MazF activator inactive, BoNT-A LC inh2 inactive, BoNT-F LC inh inactive and Anthrax LF inh2 inactive.
For Cc1ccc2cc(C(c3nnnn3C3CCCC3)N3CCN(c4ccccc4)CC3)c(=O)[nH]c2c1 (stereo not given) the results were Autofluor counter inactive, MazF activator inactive, BoNT-A LC inh2 inactive, BoNT-F LC inh inactive and Anthrax LF inh2 inactive.
O=C(CCCOc1ccc(Br)cc1)Nc1nnc(C2CC2)s1 was read as Autofluor counter inactive, MazF activator inactive, BoNT-A LC inh2 inactive, BoNT-F LC inh inactive and Anthrax LF inh2 inactive.
Cc1cc(=O)c(C(=O)Nc2cccc(C(=O)NC3CC3)c2)nn1-c1ccccc1 was read as Autofluor counter inactive, MazF activator inactive, BoNT-A LC inh2 inactive, BoNT-F LC inh inactive and Anthrax LF inh2 inactive.
Screening O=C(Nc1ccc(F)cc1)c1cccnc1 returned Autofluor counter inactive, MazF activator inactive, BoNT-A LC inh2 inactive, BoNT-F LC inh inactive and Anthrax LF inh2 inactive.
Screening CC(C)Oc1ccc(C(=O)O)cc1 returned Autofluor counter inactive, MazF activator inactive, BoNT-A LC inh2 inactive, BoNT-F LC inh inactive and Anthrax LF inh2 inactive.
For Cc1onc(-c2ccccc2)c1C(=O)OCC(=O)Nc1ccc2c(c1)OCO2 the results were Autofluor counter 19429, MazF activator inactive, BoNT-A LC inh2 inactive, BoNT-F LC inh inactive and Anthrax LF inh2 inactive.
Screening COC(=O)COn1c(-n2nc(C)cc2C)nc2ccccc2c1=O returned Autofluor counter 22312, MazF activator inactive, BoNT-A LC inh2 inactive, BoNT-F LC inh inactive and Anthrax LF inh2 inactive.
